Measurements reported in the supplement of paper PMC12669032.

test system: Lactobacillus gasseri; test: growth AUC relative to DMSO control (median of replicates) (fraction); higher = more growth (less inhibition), active = hit call of the paper; settings: 20 µM; 24 h;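 active = AUC reduced over 20% with Padj below 0.05 in at least 2 of 3 replicates; inactive = otherwise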
In short: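 Area under the growth curve was normalised to the plate median of solvent-only wells, or to row and column medians on the industrial chemical plate. Growth curves came from anaerobic gut bacterial monocultures in mGAM at 37 °C, seeded at OD600 0.05 with 20 µM compound (1% DMSO), and read at OD600 hourly for 24 h with the minimum OD set to 0. The value is the median of three biological replicates grown on separate days.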

SMILES	growth AUC
CCCN(CCC)c1c([N+](=O)[O-])cc(C(C)C)cc1[N+](=O)[O-]	0.941 (inactive)
Nc1ccncc1	0.897 (inactive)
CCCSP(=O)(OCC)SCCC	0.902 (inactive)
BrCCBr	1.03 (inactive)
CCCC(Cn1cncn1)c1ccc(Cl)cc1Cl (stereo not drawn)	1.05 (inactive)
Nc1nc(N)nc(NC2CC2)n1	0.877 (inactive)
C#CC(C)(C)NC(=O)c1cc(Cl)cc(Cl)c1	0.91 (inactive)
Oc1ccc(Cl)cc1	0.968 (inactive)
CNC(=O)Oc1cccc2c1OC(C)(C)O2	1.11 (inactive)
CCNc1nc(Cl)nc(NC(C)(C)C#N)n1	1.19 (inactive)
ClC1=C(Cl)C(Cl)(C2(Cl)C(Cl)=C(Cl)C(Cl)=C2Cl)C(Cl)=C1Cl	1.01 (inactive)
COP(=O)(OC)Oc1ccc(S(C)(=O)=O)c(C)c1	1.07 (inactive)
CC(C)(C)C(O)C(Oc1ccc(-c2ccccc2)cc1)n1cncn1 (mixture of isomers)	0.949 (inactive)
CC(C)(C)N(NC(=O)c1ccc(Cl)cc1)C(=O)c1ccccc1	1.09 (inactive)
Cc1ccccc1[N+](=O)[O-]	1.02 (inactive)
CCN(CC)C(=O)C(C)Oc1cccc2ccccc12 (stereo not drawn)	1.03 (inactive)
CCN(CC)C(=O)SCc1ccc(Cl)cc1	1.08 (inactive)
CNC(=O)ON=C(CS(C)=O)C(C)(C)C (stereo not drawn)	1.06 (inactive)
COP1(=S)OCc2ccccc2O1 (stereo not drawn)	0.945 (inactive)
O=C(O)C(Cl)Cl	1.04 (inactive)
N#CN=C1SCCN1Cc1ccc(Cl)nc1	1.03 (inactive)
CC(C)NC(=O)N1CC(=O)N(c2cc(Cl)cc(Cl)c2)C1=O	1.09 (inactive)
O=[N+]([O-])c1ccccc1	1 (inactive)
[Cl][Sn]([c]1ccccc1)([c]1ccccc1)[c]1ccccc1	0.383 (inactive)
Nc1ncn[nH]1	0.942 (inactive)
CC(C)OC(=O)C(O)(c1ccc(Br)cc1)c1ccc(Br)cc1	0.918 (inactive)
CNC1=C(c2cccc(C(F)(F)F)c2)C(=O)C(c2ccccc2)O1 (stereo not drawn)	0.985 (inactive)
O=c1oc2ccccc2c(O)c1C1CC(c2ccc(-c3ccc(Br)cc3)cc2)Cc2ccccc21 (stereo not drawn)	0.652 (active)
